Data published in PubChem BioAssay AID1345085 (National Center for Advancing Translational Sciences (NCATS), 2018).
Records with an inconclusive call do not appear. Activity calls are given as the source filed them. Calls come from the whole dose curve; as a rule, active = well fitted cell-killing curve with a large enough effect; inconclusive = small, poorly fitted or top-dose-only effect, or effect the other way; inactive = no such curve, though single readings can be large or run the other way.
% is set by controls: 0 for no effect and ±100 for the full control effect; potency is the fitted concentration of half-maximal effect.
Note: nearly all actives have a fitted effect of over 55% in size.

Each compound was assayed on Es-2 (assay: Confirmatory qHTS for gynecologic anti-cancer compounds from libraries of approved drugs and bioactive compounds). Details: gynecologic cancer cell panel viability, ATPlite luminescence, 48 h; series mostly up to 57.6 µM; activity change, negative = viability loss: at the top concentration.
Method in brief: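 Cells (1,000/well) plated 16 h, then exposed 48 h at 37 °C to 11 concentrations (1:3) from 57.5 uM to 0.977 nM. Viability by ATPlite luminescence after 15 min; IC50 derived, with HEK 293T used for selectivity index.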
In the case of `CC[C@@]1(O)C(=O)OCc2c1cc1n(c2=O)Cc2cc3cc(O)ccc3nc2-1`, the Potency is reported as 0.0544 µM (active). `CN1CCN(Cc2ccc(NC(=O)Nc3ccc(Oc4cc(NC(=O)C5CC5)ncn4)cc3)cc2C(F)(F)F)CC1` was tested, and the Potency was 0.544 µM (active). For `CC(C)n1c(/C=C/[C@@H](O)C[C@@H](O)CC(=O)O)c(-c2ccc(F)cc2)c2ccccc21`, the Potency was 5.44 µM (active). With `CO[C@@]12[C@H](COC(N)=O)C3=C(C(=O)C(C)=C(N)C3=O)N1C[C@@H]1N[C@@H]12` the “activity change, negative = viability loss” value was 12.2% (inactive). In the case of `O=C(CCCCCCNC(=O)c1cnc(N(c2ccccc2)c2ccccc2)nc1)NO`, the Potency is reported as 13.7 µM (active). With `O=C(NOC[C@H](O)CO)c1ccc(F)c(F)c1Nc1ccc(I)cc1F` the Potency was 0.344 µM (active). `Cc1ccc(C(=O)Nc2ccc(CN3CCN(C)CC3)c(C(F)(F)F)c2)cc1C#Cc1cnc2[nH]ncc2c1` was tested, and the Potency was 0.306 µM (active). For `OC[C@H]1O[C@@H](n2cnc3c(=S)nc[nH]c32)[C@H](O)[C@@H]1O`, the Potency was 4.85 µM (active). In the case of `CCC1C(=O)N(C)c2cnc(Nc3ccc(C(=O)NC4CCC(N5CCN(CC6CC6)CC5)CC4)cc3OC)nc2N1C(C)C` (stereo not drawn), the Potency is reported as 1.22 µM (active). In the case of `CC(C)Oc1ccc(C(=O)NC(CNC(=O)CN(C)C)Cc2ccc(-c3cn4cccc(C(C)O)c4n3)cc2)cc1Cl` (stereo not drawn), the Potency is reported as 0.385 µM (active). `O=C(NOCC1CC1)c1ccc(F)c(F)c1Nc1ccc(I)cc1Cl` was tested, and the Potency was 1.53 µM (active). With `N=C(N)c1ccc(OCCCCCOc2ccc(C(=N)N)cc2)cc1` the “activity change, negative = viability loss” value was -18.9% (inactive). `CS(=O)(=O)c1ccc(-c2cnc(N)c(C(=O)Nc3ccccc3)n2)cc1` was tested, and the “activity change, negative = viability loss” value was -16.2% (inactive).
